# Measured values reported in PubChem BioAssay (Tox21).
# Inconclusive results are not listed. The source made the active and inactive calls. Unless noted, the call rests on the fitted dose curve.
# Assay: qHTS assay to identify small molecule agonists of the endoplasmic reticulum stress response signaling pathway (AID 1159516; active means well fitted activation curve with a large enough effect in the signal ratio in the repeat runs, not every such curve was filed as active; the % refers to the signal ratio)
# Details: ESRE-bla HeLa, ER stress beta-lactamase reporter, 5 h; series mostly up to 61 µM; activation: at the top concentration
# Method in brief: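 CellSensor ESRE-bla HeLa cells, carrying a beta-lactamase reporter driven by the ER stress response element, were plated overnight and exposed to compounds for 5 hr at 37 C. Reporter activity was read as FRET substrate fluorescence after 2 hr at room temperature.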
# On the % scale 0 is the no-effect control and ±100 the full control effect.
row,SMILES,activation
1,O=C(O)c1cn(-c2ccc(F)cc2)c2cc(N3CCNCC3)c(F)cc2c1=O,3.31% [at 28.5 µM] (inactive)
2,CC(=O)CC(=O)Nc1ccc2[nH]c(=O)[nH]c2c1,-0.905% (inactive)
3,OCC(CO)N[C@H]1C[C@](O)(CO)[C@@H](O)[C@H](O)[C@H]1O,0.218% (inactive)
4,C#CC(C)(CC)OC(=O)c1ccccc1C(=O)O (configuration not stated),3.17% (inactive)
5,c1cnc2cc3c(cc2n1)C1CNCC3C1,4.16% (inactive)
6,NCCO,1.71% (inactive)
7,CC(=O)Nc1ccc(C(=O)CCl)cc1,3.1% [at 78.8 µM] (inactive)
8,c1ccc2c(c1)CCCC2C1=NCCN1 (configuration not stated),2.02% (inactive)
9,CC(C)CCOC(=O)c1ccc(N(C)C)cc1,-0.535% (inactive)

# Assay: qHTS assay to identify small molecule agonists of the endoplasmic reticulum stress response signaling pathway - cell viability counter screen (AID 1159517); further: nearly all actives have a fitted effect of over 50% in size
# Details: ESRE-bla HeLa viability, CellTiter-Glo luminescence, 5 h; series mostly up to 61 µM; activity change, negative = cytotoxicity: at the top concentration
# Method in brief: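 Cells, HeLa ESRE-bla; density, 1,500/well; dosing, 5 hr at 37 C, 5% CO2; readout, CellTiter-Glo luminescence after 30 min RT.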
SMILES,"activity change, negative = cytotoxicity",Potency
Cc1ccnc2c1NC(=O)c1cccnc1N2C1CC1,9.31% (inactive),
CC(C(O)c1ccc(O)cc1)N1CCC(Cc2ccccc2)CC1 (configuration not stated),1.6% (inactive),
NCCCCCC(=O)O,0.885% (inactive),
NC12CC3CC(CC(C3)C1)C2,6.45% (inactive),
CC(=O)OCCOCCOCCOC(C)=O,,inactive
CC[C@@H](N)CO,1.2% [at 78.8 µM] (inactive),
CCC(CO)(CO)COCC(CC)(CO)CO,-12.3% (inactive),
COc1ccc(Cc2cnc(N)nc2N)cc1OC,-2.4% (inactive),
O=C(OCc1ccccc1)c1ccc(O)cc1,,inactive
CCCC(=O)c1ccccc1,0.134% (inactive),
COc1nc(C)nc(Cl)c1NC1=NCCN1,-0.808% (inactive),
CCCCN(CCO)CCCC,27.9% [at 78.8 µM] (inactive),
COc1ccc(COC(C)=O)cc1,,inactive
CC(=O)CC(C)=O,2.69% [at 78.8 µM] (inactive),
CCN1CCCC1CNC(=O)c1cc(S(=O)(=O)CC)c(N)cc1OC (configuration not stated),1.06% (inactive),
C1COC(NC(C2CC2)C2CC2)=N1,-10.3% (inactive),
NC(N)=NC(=O)Cc1c(Cl)cccc1Cl,-10.8% (inactive),
CCC(=O)/C=C/C1C(C)=CCCC1(C)C (configuration not stated),,inactive
